Experimental findings from PubChem BioAssay are described below.

Calls of active or inactive are those of the source. Unless noted, the rule behind the calls is not given here.

Test [1] can be described thus: HepG2 liver cancer cell viability effects, profiling panel, resazurin fluorescence, 24 h, PK04 Diversity Set (AID 1172). Note: test concentration not given here. The settings on record: higher = more signal.
The nature of test [2]: basal S. cerevisiae growth modulation, no modifier, primary screen, OD600, strain BY4716, 24 h, basal condition (AID 1173). The note with it: OD600, 24 h, higher = more signal, called active from +8 up or from −8 down.
A short description of test [3]: MM1S myeloma cell viability, profiling panel, resazurin fluorescence, basal, 24 h, PK04 Diversity Set (AID 1174).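 Note: MM1S multiple myeloma cell line; test concentration not given here.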 The note with it: higher = more signal, called active from +8 up or from −8 down. (Alamar Blue is a resazurin reagent that responds to reducing activity.)
The target of test [4] is Dihydroorotate dehydrogenase (quinone), mitochondrial (Plasmodium falciparum (isolate 3D7)) (UniProt Q08210). The test can be described thus: PfDHODH enzyme inhibitors, primary screen, biochemical, C-terminal His tag, absorbance 600 nm (AID 1175).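 Note: recombinant parasite enzyme with a five histidine tag at its C terminus; test concentration not given here.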 The note with it: DCIP absorbance 600 nm, higher = more signal, called active from +8 up or from −8 down.
A short description of test [5]: P. aeruginosa biofilm formation inhibitors, primary screen, strain PAO1, LB-PBS medium, absorbance 600 nm (AID 1176). Note: test concentration not given here. The settings on record: P. aeruginosa PAO1 growth/biofilm, A600, 12 h; higher = more signal.
Test [6] in a line: S. cerevisiae RM11-1a growth modifiers, primary screen, strain RM11-1a, OD600, basal, 24 h (AID 1177).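 Note: cultures grown under basal conditions with no added stressor; test concentration not given here.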 The settings on record: OD600, 24 h, higher = more signal, called active from +8 up or from −8 down.
A short description of test [7]: E. coli acrAB mutant growth effects, primary screen, E. coli filamentation inducers, strain DRC39, OD650, 24 h (AID 1178).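 Note: growth measured as culture turbidity by optical density at 650 nm; test concentration not given here.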 The settings on record: higher = more signal, called active from +8 up or from −8 down.
Test [8] can be described thus: E. coli acrAB mutant growth effects, primary screen, E. coli filamentation inducers, strain DRC39, OD650, 48 h (AID 1179).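 Note: screen aims at cell division blockers that make cells filament.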 The settings on record: E. coli DRC39 delta-acrAB growth, higher = more signal, called active from +8 up or from −8 down.
The nature of test [9]: RPMI8226 myeloma cell viability, profiling panel, resazurin fluorescence, basal, 24 h, PK04 Diversity Set (AID 1180).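 Note: RPMI8826 multiple myeloma cell line at 5000 cells per well; test concentration not given here.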 The settings on record: higher = more signal.
Test [10] deals with E3 ubiquitin-protein ligase XIAP (Homo sapiens) (UniProt P98170). The test can be described thus: XIAP binders, primary screen, biophysical, small-molecule microarray, fluorescence 635 nm (AID 1181).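 Note: score merges 667 nm emission and signal to noise over triplicate slides.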 The settings on record: small-molecule microarray binding, higher = more signal.
E3 ubiquitin-protein ligase XIAP (Homo sapiens), sequence (P98170 whole entry, looked up): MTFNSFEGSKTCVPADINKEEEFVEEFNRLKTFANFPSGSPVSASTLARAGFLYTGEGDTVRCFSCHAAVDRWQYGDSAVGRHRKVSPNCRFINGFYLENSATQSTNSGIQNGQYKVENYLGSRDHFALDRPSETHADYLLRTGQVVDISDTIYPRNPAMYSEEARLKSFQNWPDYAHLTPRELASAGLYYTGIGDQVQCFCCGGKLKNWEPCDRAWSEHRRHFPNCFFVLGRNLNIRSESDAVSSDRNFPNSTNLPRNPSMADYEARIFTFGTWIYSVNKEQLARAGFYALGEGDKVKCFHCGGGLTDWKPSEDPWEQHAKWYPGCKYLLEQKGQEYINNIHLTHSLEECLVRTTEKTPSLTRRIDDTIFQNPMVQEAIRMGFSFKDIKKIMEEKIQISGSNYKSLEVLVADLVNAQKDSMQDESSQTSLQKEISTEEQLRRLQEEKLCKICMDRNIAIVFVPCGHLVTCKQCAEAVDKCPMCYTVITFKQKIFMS

Dihydroorotate dehydrogenase (quinone), mitochondrial (Plasmodium falciparum (isolate 3D7)), sequence (Q08210 whole entry, looked up): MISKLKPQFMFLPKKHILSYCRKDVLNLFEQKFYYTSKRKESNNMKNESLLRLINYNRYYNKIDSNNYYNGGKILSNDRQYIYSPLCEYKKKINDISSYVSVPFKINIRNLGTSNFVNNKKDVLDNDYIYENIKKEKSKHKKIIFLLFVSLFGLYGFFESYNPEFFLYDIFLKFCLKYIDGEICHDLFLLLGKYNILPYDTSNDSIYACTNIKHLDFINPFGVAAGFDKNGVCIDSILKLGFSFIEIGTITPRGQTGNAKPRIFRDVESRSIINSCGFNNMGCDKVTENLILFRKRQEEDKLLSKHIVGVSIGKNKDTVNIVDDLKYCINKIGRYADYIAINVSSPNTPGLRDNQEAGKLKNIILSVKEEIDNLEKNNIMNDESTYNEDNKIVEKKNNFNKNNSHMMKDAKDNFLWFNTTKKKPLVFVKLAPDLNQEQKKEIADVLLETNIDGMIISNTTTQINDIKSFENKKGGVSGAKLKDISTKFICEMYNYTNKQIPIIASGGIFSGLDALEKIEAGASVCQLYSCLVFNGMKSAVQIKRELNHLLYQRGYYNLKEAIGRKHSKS

Regarding `CCOC(=O)CCN1C(=O)[C@H]2[C@H]3[C@H](O)[C@H](O)CC(=NNC(=O)OCc4ccccc4)[C@H]3CC[C@H]2C1=O`, the z-score in test [1] was -0.0842; in test [2] it was -0.712 (inactive); in [3], -0.364 (inactive); in test [5] it was 1.1 (inactive); in test [6], -1.26 (inactive); in [7], -0.213 (inactive). In addition, the z-score is -0.354 (inactive) in test [8] and 0.0536 in [9]. Besides, the composite z-score in test [4] is -0.192 (inactive); in test [10], -0.163.

As to `CCOC(=O)NN=C1C[C@@H](O)[C@@H](O)[C@@H]2[C@@H]3C(=O)N(CC)C(=O)[C@@H]3CC[C@H]12`, the z-score in test [1] was -0.635; in test [2], 0.467 (inactive); in test [3], -2.97 (inactive); in test [5], 0.0578 (inactive); in test [6], 0.355 (inactive); in test [7], 0.334 (inactive). For the same compound, the z-score in [8] is 0.388 (inactive); in test [9] it was -1.04. Moreover, the figures for the composite z-score in test [4] and in [10] were 0.463 (inactive) and 0.0119, respectively.

With `COc1cccc([C@H](O)Cn2cc(-c3ccc(CON=C(C)C)cc3)nn2)c1`, the z-score in test [1] was -0.262; in test [2], -0.377 (inactive); in test [3], -0.307 (inactive); in [5] it was 0.475 (inactive); in test [6] it was -0.47 (inactive); in test [7], 0.419 (inactive). Moreover, the z-score in test [8] was 0.291 (inactive); in [9], -0.0501. Also, the composite z-score in test [4] is -0.217 (inactive); in test [10] it was -0.167.

`CCOC(=O)CCN1C(=O)[C@H]2[C@H]3[C@H](O)[C@H](O)CC(=NO[C@@H]4O[C@H](CO)[C@@H](O)[C@H](O)[C@H]4O)[C@H]3CC[C@H]2C1=O`: the z-score is -0.228 in test [1]; 0.87 (inactive) in [2]; -0.433 (inactive) in test [3]; -0.483 (inactive) in [5]; -0.402 (inactive) in [6]; -0.739 (inactive) in test [7]. Moreover, the z-score was -0.0907 (inactive) in test [8] and -0.162 in test [9]. Moreover, the composite z-score was 0.29 (inactive) in test [4] and 0.106 in [10].

For the compound `CC(C)=CCCC(C)=CCON=C1C[C@@H](O)[C@@H](O)[C@@H]2[C@@H]3C(=O)N(Cc4ccc5c(c4)OCO5)C(=O)[C@@H]3CC[C@H]12`, the z-score in test [1] is 0.659; in test [2], 0.522 (inactive); in [3], -0.503 (inactive); in [5], 0.437 (inactive); in test [6], 1.01 (inactive); in test [7], 0.454 (inactive). Moreover, the z-score was 0.0551 (inactive) in test [8] and -0.402 in [9]. For the same compound, the figures for the composite z-score in [4] and in test [10] were -0.108 (inactive) and -0.144, respectively.

On to `CCN1C(=O)[C@H]2[C@@H]3C(=CC[C@H]2C1=O)C(=O)[C@H]1O[C@H]1[C@H]3O`, for which the z-score in test [1] was -1.22; in test [2], -1.12 (inactive); in test [3], -5.38 (inactive); in test [5], -0.978 (inactive); in test [6], -0.628 (inactive); in [7], -0.615 (inactive). For the same compound, the z-score in test [8] is -0.788 (inactive); in test [9], -2.17. In addition, the composite z-score in test [4] is -0.0207 (inactive); in [10], 0.334.

With `COC(=O)C1=C(C)N(Cc2ccccc2)C2=C3C(=O)OCC[C@@H]3[C@@](O)(C(=O)OC)C(=O)N2[C@@H]1c1ccccc1`, the z-score was 1.11 in [1]; -0.319 (inactive) in test [2]; -1.3 (inactive) in test [3]; -0.458 (inactive) in [5]; 0.681 (inactive) in [6]; 0.933 (inactive) in test [7]. In addition, the z-score is 0.575 (inactive) in test [8] and -0.0018 in test [9]. In addition, the composite z-score was 0.524 (inactive) in test [4] and -0.0931 in test [10].

Take `CO[C@H]1COC(=O)[C@H](C)COC(=O)[C@@H](OCc2ccccc2)C=C[C@@H]1C`: the z-score in [1] is 0.176; in test [2], -2.14 (inactive); in [3], -0.114 (inactive); in [5] it was -0.355 (inactive); in test [6], -0.077 (inactive); in test [7] it was 1.02 (inactive). Also, the z-score was 0.636 (inactive) in test [8] and -0.476 in test [9]. In addition, the composite z-score is 0.175 (inactive) in [4] and -0.138 in test [10].

With `O=C1C2=CC[C@H]3C(=O)N(Cc4ccccc4)C(=O)[C@H]3[C@H]2[C@H](O)[C@@H]2O[C@H]12`, the z-score in test [1] is 0.35; in test [2], -2.16 (inactive); in test [3], -5.73 (inactive); in [5], 0.0821 (inactive); in test [6], -1.22 (inactive); in test [7] it was -0.416 (inactive). Further, the z-score in test [8] was -0.425 (inactive); in test [9], -3.38. The composite z-score in test [4] was -1.59 (inactive); in test [10], 0.0006.

In the case of `CCCC[C@H]1CN2[C@@H](CC[C@@H](C)[C@@H]2c2ccc(Br)cc2)C(=O)O1`, the z-score in [1] is 0.314; in test [2], -2.36 (inactive); in [3] it was 1.05 (inactive); in [5] it was -0.515 (inactive); in test [6], 0.0621 (inactive); in test [7] it was -0.959 (inactive). Besides, the figures for the z-score in test [8] and in test [9] were -0.985 (inactive) and 0.919, respectively. For the same compound, the composite z-score is -0.355 (inactive) in test [4] and 0.127 in test [10].

As to `CC(C)=CCCC(C)=CCON=C1C[C@@H](O)[C@@H](O)[C@@H]2[C@@H]3C(=O)N(Cc4ccc5c(c4)OCO5)C(=O)[C@@H]3CC[C@@H]12`, the z-score in test [1] is 0.542; in test [2], -0.872 (inactive); in [3] it was 0.411 (inactive); in [5], -0.437 (inactive); in [6], 0.268 (inactive); in test [7], 0.499 (inactive). For the same compound, the figures for the z-score in test [8] and in [9] were -0.588 (inactive) and 0.354, respectively. The composite z-score is -0.396 (inactive) in test [4] and -0.17 in [10].

Consider `CCOC(=O)[C@H](CC(C)C)NC(=O)CCC1CC(OC(=O)NCCc2ccc(F)cc2)CC2(CCCC(COC(=O)NCCOC)O2)O1` (stereo not given in full), for which the z-score in test [1] was 0.0369; in test [2] it was 1.02 (inactive); in test [3], 0.581 (inactive); in [5], 0.283 (inactive); in [6] it was 0.963 (inactive); in test [7], 0.0415 (inactive). In addition, the values for the z-score in [8] and in test [9] were -0.489 (inactive) and 0.464, respectively. Besides, the composite z-score in test [4] is 0.753 (inactive); in test [10], -0.18.

Consider `COC(=O)[C@H](C)NC(=O)CC=C[C@@H](C)[C@@H]1C=C[C@H](O)[C@@H](CO)O1`, for which the z-score in test [1] is -0.261; in [2], 0.104 (inactive); in [3], -0.543 (inactive); in [5], 0.25 (inactive); in test [6] it was 0.253 (inactive); in test [7], 0.64 (inactive). The z-score in test [8] was 0.384 (inactive); in test [9], -0.845. The composite z-score in test [4] was -0.0763 (inactive); in test [10], 0.0623.
